A short description of test [1]: ATG_M_32_CIS: Attagene CIS-FACTORIAL HepG2 Assay for M32 Transcription Factor (Internal Marker) (AID 2282949).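 Further: background control marker of the multiplexed CIS panel rather than a real target.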 As to conditions: HepG2 Attagene cis-factorial M32 reporter, mRNA; actives raise or lower the signal. The method in brief: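 Transient MRTU transfection of HepG2; 24 h compound treatment; TriZol RNA, oligo(dT) RT, reporter PCR, 6-FAM primer extension, HpaI cut, CE. Gain/loss of signal vs DMSO.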

A short description of test [2]: ATG_M_06_CIS: Attagene CIS-FACTORIAL HepG2 Assay for M06 Transcription Factor (Internal Marker) (AID 2282950). As to conditions: HepG2 Attagene CIS-FACTORIAL M06 internal marker reporter; actives raise or lower the signal. The method in brief:
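Fluorescence-labelled RT-PCR products from cis-promoter reporter units, cut with HpaI and resolved by capillary electrophoresis, give the signal. Cells are human HepG2, dosed for 24 h. Serves as background control, fitted relative to DMSO.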

Test [3] addresses Hypoxia-inducible factor 1-alpha (Homo sapiens) (UniProt Q16665). As to the kind of experiment: ATG_HIF1a_CIS: Attagene CIS-FACTORIAL HepG2 Assay for human Hypoxia Inducible Factor 1 (HIF1A) (AID 2282951). As to conditions: HepG2 Attagene cis-factorial HIF1a reporter transcription; actives raise or lower the signal. The gist of the method:
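Dosed 24 h, transfected HepG2 cells yielded total RNA whose reporter transcripts were RT-PCR-amplified and sized by capillary electrophoresis using fluorescent labelling; DMSO defined baseline, with gain and loss of signal both fitted.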

Test [4] addresses Hepatocyte nuclear factor 6 (Homo sapiens) (UniProt Q9UBC0). As to the kind of experiment: ATG_HNF6_CIS: Attagene CIS-FACTORIAL HepG2 Assay for human Hepatocyte Nuclear Factor 6 (HNF6) (AID 2282952). As to conditions: HepG2 Attagene cis-factorial HNF6 reporter transcription; actives raise or lower the signal. The method in brief: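 Endogenous transcription factor activity in human HepG2 liver cells was captured through cis-regulated reporter constructs. After 24 h treatment, reporter mRNA was measured by RT-PCR with capillary electrophoresis, and activity was fitted in both directions relative to DMSO.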

In test [5] the target is Heat shock factor protein 1 (Homo sapiens) (UniProt Q00613). As to the kind of experiment: ATG_HSE_CIS: Attagene CIS-FACTORIAL HepG2 Assay for human Heat Shock Transcription Factor 1 (HSE) (AID 2282953). As to conditions: HepG2 HSE cis-reporter, Attagene RNA transcription; actives raise or lower the signal. The method in brief: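 After a 24 h incubation with test chemical, transfected HepG2 cells were harvested for RNA; reporter transcripts were measured by RT-PCR and capillary electrophoresis. Values reflect gain or loss of signal relative to DMSO.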
Sequence of Heat shock factor protein 1 (Homo sapiens) (Q00613 whole entry, looked up): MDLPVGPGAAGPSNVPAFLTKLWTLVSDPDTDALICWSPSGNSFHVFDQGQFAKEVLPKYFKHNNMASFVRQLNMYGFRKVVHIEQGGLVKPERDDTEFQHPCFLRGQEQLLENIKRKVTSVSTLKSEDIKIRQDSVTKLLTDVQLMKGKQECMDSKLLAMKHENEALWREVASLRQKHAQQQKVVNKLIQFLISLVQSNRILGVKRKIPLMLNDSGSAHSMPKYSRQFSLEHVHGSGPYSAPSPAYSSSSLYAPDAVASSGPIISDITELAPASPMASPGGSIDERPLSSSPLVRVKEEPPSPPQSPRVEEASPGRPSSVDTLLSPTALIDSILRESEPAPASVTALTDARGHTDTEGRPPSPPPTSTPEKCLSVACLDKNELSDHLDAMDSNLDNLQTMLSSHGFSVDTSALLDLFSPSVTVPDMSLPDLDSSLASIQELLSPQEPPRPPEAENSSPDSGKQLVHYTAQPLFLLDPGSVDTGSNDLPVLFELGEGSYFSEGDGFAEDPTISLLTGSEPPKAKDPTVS

Test [6] in a line: ATG_MRE_CIS: Attagene CIS-FACTORIAL HepG2 Assay for human Metal Responsive Element (MRE) (AID 2282954). As to conditions: HepG2 MRE cis-reporter transcription, Attagene multiplex; actives raise or lower the signal. The method in brief:
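RT-PCR/capillary electrophoresis readout of reporter mRNA, 24 h post-dosing, in HepG2 cells transfected with multiplexed cis-regulated reporter constructs. Gain or loss of signal fitted bidirectionally against DMSO baseline.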

Test [7] in a line: ATG_PBREM_CIS: Attagene CIS-FACTORIAL HepG2 Assay for human Phenobarbital-responsive Enhancer Module (PBREM) (AID 2282955). As to conditions: HepG2 PBREM cis-reporter, Attagene multiplexed transcription; actives raise or lower the signal. The method in brief:
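Transfected liver-derived HepG2 cells exposed 24 h; PBREM reporter transcript quantified via RT-PCR and capillary electrophoresis, with activity in either direction referenced to DMSO.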

Test [8] concerns the target Paired box protein Pax-6 (Homo sapiens) (UniProt P26367). As to the kind of experiment: ATG_Pax6_CIS: Attagene CIS-FACTORIAL HepG2 Assay for human Paired Box 6 (PAX6) (AID 2282956). As to conditions: HepG2 CIS-FACTORIAL PAX6 reporter transcription, RNA readout; actives raise or lower the signal. The method in brief:
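Read-out is reporter transcript level, measured by RT-PCR with fluorescent primer extension and capillary electrophoresis after 24 h dosing of transfected HepG2 cells. Activity in either direction fitted relative to DMSO control.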

Test [9] can be described thus: ATG_PXRE_CIS: Attagene CIS-FACTORIAL HepG2 Assay for human Pregnane X Receptor Element (PXRE) (AID 2282957). As to conditions: HepG2 Attagene CIS-FACTORIAL PXRE reporter, mRNA; actives raise or lower the signal. The method in brief: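 Endogenous transcription factor activity in HepG2 was gauged through induction of reporter mRNA driven by a cis-regulating promoter element, sampled 24 h post-treatment. Activity was fitted in both directions against DMSO negative control.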

A short description of test [10]: ATG_PPRE_CIS: Attagene CIS-FACTORIAL HepG2 Assay for human Peroxisome Proliferator-activated Response Element (PPRE) (AID 2282958). As to conditions: HepG2 PPRE cis-element reporter, Attagene transcription factor profiling; actives raise or lower the signal. The gist of the method: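 Measured endpoint: PPRE-controlled reporter mRNA, detected by RT-PCR and capillary electrophoresis fluorescence, from transiently transfected HepG2 cells 24 h after dosing. Curves fitted in both directions using DMSO baseline.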

The source holds several records for some structures; these can differ, active in one and inactive in another. Active and inactive are the calls of the source. How the source made its calls: active means hit-call score of the fitted dose curve at least 0.9, where 1 is the maximum; inactive means score below 0.9.

Sequence of Hepatocyte nuclear factor 6 (Homo sapiens) (Q9UBC0 whole entry, looked up): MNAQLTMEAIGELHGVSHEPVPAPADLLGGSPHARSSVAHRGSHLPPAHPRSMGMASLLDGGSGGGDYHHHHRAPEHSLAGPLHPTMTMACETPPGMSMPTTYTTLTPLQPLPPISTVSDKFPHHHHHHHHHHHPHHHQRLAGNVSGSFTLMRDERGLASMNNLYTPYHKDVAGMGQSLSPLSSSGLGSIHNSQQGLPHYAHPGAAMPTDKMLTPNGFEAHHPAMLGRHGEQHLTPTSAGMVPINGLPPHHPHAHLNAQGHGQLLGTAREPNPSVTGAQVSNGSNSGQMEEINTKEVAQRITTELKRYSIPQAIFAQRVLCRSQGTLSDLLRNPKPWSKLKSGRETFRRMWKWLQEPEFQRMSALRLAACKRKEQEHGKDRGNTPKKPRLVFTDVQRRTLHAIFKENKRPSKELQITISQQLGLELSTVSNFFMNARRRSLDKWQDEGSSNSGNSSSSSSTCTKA
Sequence of Paired box protein Pax-6 (Homo sapiens) (P26367 whole entry, looked up): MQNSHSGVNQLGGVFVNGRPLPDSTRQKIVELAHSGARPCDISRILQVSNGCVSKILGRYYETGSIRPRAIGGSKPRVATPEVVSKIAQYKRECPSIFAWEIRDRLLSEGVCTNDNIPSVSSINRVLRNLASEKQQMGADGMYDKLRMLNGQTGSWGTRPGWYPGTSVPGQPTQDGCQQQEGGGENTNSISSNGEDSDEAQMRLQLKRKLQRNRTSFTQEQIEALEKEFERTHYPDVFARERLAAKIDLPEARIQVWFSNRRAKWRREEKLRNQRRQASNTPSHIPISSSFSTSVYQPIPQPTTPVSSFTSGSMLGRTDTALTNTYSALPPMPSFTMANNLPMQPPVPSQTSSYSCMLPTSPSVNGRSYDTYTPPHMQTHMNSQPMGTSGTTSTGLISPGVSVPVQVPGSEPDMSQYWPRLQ
Sequence of Hypoxia-inducible factor 1-alpha (Homo sapiens) (Q16665 whole entry, looked up): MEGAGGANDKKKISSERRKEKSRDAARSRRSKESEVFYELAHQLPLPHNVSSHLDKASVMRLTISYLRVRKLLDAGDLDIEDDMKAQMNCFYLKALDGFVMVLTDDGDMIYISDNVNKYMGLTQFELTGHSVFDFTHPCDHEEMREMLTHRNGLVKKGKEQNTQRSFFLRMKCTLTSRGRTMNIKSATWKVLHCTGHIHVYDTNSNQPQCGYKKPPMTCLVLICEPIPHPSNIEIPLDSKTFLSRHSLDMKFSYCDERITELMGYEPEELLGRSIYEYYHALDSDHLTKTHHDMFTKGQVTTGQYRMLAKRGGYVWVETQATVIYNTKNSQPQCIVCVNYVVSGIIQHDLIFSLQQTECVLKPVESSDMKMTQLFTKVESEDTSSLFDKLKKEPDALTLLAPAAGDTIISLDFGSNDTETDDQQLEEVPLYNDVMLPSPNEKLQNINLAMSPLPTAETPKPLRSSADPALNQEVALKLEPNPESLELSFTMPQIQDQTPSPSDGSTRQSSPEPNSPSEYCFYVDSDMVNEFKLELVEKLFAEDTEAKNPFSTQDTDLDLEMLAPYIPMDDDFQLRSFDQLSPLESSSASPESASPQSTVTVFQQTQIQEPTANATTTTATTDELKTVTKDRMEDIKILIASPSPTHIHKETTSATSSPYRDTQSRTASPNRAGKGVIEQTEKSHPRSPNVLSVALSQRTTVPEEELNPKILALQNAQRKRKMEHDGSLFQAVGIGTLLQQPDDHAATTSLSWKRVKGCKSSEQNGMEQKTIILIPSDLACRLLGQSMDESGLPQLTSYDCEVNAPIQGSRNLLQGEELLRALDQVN

Broadly, the AC50 is the concentration at which the activity in the assay is half-maximal. For `CCCCCCCCCCCCCCC(Br)C(=O)O` (centres undefined), the AC50 in [1] was 164 µM (active); in test [2] it was 183 µM (active); in [3], 150 µM (active); in test [4], 187 µM (active); in test [5], 154 µM (active); in test [6], 161 µM (active). Moreover, the AC50 in test [7] was 100 µM (active); in [8], 142 µM (active); in test [10], 42.2 µM (active). For the same molecule, the outcome in test [9] was inactive.

Take `CN(C)[C@@H]1C(=O)C(C(N)=O)=C(O)[C@@]2(O)C(=O)C3=C(O)c4c(O)ccc(Cl)c4[C@@](C)(O)[C@H]3C[C@@H]12`: the molecule was classed as inactive in test [1], in test [2], in [3], in [4], in test [5] and in test [6]. The outcome in test [7] and in test [8] was inactive.

With `CCCCC(CC)C(=O)Cl` (centres undefined), the result in test [1], in test [2], in test [3], in test [4], in test [5] and in test [6] was inactive. Moreover, the result in test [7], in test [8], in [9] and in test [10] was inactive.

Turning to `CC(F)(F)CC(F)(F)F`, the molecule was called inactive in test [1], in [2], in test [3], in test [4], in test [5] and in [6]. The outcome in [7], in test [8], in test [9] and in [10] was inactive.

With `CCCCCCCCCCCCOS(=O)(=O)O`, the result in test [1], in test [2], in test [3], in test [4], in test [6] and in [8] was inactive. Besides, the call in test [9] was inactive. Also, the concentration at half-maximal activity (AC50) is 11.1 µM (active) in [3] and 2.2 µM (active) in test [6].

For `CCCCCCCCBr`, the outcome in test [1], in [2], in test [3], in test [4], in test [5] and in test [6] was inactive. The result in test [7], in test [8] and in test [9] was inactive.

For the molecule `OC[P+](CO)(CO)CO`, the result in test [1], in [2], in test [3], in [4], in test [5] and in test [6] was inactive. Further, the outcome in [7], in test [8] and in test [9] was inactive.

As to `CCCCC(CC)COC(=O)Cl` (centres undefined), the molecule was called inactive in test [1], in test [2], in test [3], in [4], in [5] and in test [6]. In addition, the result in [7], in [8] and in [9] was inactive.

As to `CCOP(=S)(OCC)SCS(=O)(=O)C(C)(C)C`, the outcome in [1], in [2], in [3], in [4], in test [5] and in test [6] was inactive. The outcome in [7], in [8] and in [10] was inactive. For the same molecule, the AC50 in [9] is 4.12 µM (active).

With `C=CC(F)(C(F)(F)F)C(F)(F)C(F)(F)F` (centres undefined), the call in [1], in test [2], in [3], in [4], in [5] and in test [6] was inactive. Further, the outcome in test [7], in test [8], in test [9] and in test [10] was inactive.

In the case of `O=[N+]([O-])c1ccc(Nc2ccccc2)cc1`, the outcome in test [1], in test [2], in test [3], in test [4], in test [5] and in [8] was inactive. Moreover, the figures for the AC50 in test [6], in test [7] and in test [9] were 80.4 µM (active), 23.8 µM (active) and 26.9 µM (active), respectively.

In the case of `CCCCS(=O)(=O)Cl`, the outcome in test [1], in [2], in test [3], in test [4], in test [5] and in [6] was inactive. For the same molecule, the outcome in [7], in test [8], in [9] and in test [10] was inactive.

For the molecule `O=CCCl`, the call in test [1] and in [2] was inactive. For the same molecule, the AC50 is 55 µM (active) in test [3]; 32.6 µM (active) in test [4]; 48.6 µM (active) in test [5]; 43.2 µM (active) in test [6]; 25.2 µM (active) in [7]; 42.5 µM (active) in [8].

Turning to `Clc1cccc(Cl)c1`, the molecule was called inactive in test [1], in test [2], in test [3], in test [4], in test [5] and in test [6]. The result in test [7], in test [8], in [9] and in test [10] was inactive.

On to `CCOC(=O)CC(=O)CCl`, for which the result in test [1], in test [2], in [3], in test [4], in test [7] and in [9] was inactive. Also, the AC50 is 146 µM (active) in [5], 26 µM (active) in test [6] and 27.4 µM (active) in test [8].

In the case of `CCOP(=S)(OCC)OP(=S)(OCC)OCC`, the result in test [1], in test [2], in test [4], in [5], in [6] and in test [7] was inactive. Further, the molecule was called inactive in test [8] and in test [10]. In addition, the AC50 was 49.2 µM (active) in [3] and 1.11 µM (active) in test [9].

`O=C(NC(=O)c1c(F)cccc1F)Nc1cc(Cl)c(Oc2ncc(C(F)(F)F)cc2Cl)c(Cl)c1`: the outcome in [1], in test [2], in test [3], in [4], in test [5] and in test [6] was inactive. Moreover, the result in [7], in test [8], in test [9] and in [10] was inactive.

Take `Brc1ccc(Br)cc1`: the molecule was classed as inactive in test [1], in test [2], in [3], in test [4], in [5] and in test [6]. The result in [7], in [8], in test [9] and in [10] was inactive.

Consider `COP(=S)(OC)Oc1cc(Cl)c(I)cc1Cl`, for which the call in test [1], in test [2], in test [7] and in test [10] was inactive. The AC50 in test [3] was 33.4 µM (active); in test [4], 27.2 µM (active); in [5] it was 62.1 µM (active); in test [6], 37.5 µM (active); in test [8] it was 33.4 µM (active).

For `O=C/C(Cl)=C(/Cl)C(=O)O`, the molecule was classed as inactive in test [1], in [2], in test [3], in test [7] and in test [10]. Moreover, the AC50 in test [4] is 136 µM (active); in [5], 151 µM (active); in [6], 136 µM (active); in test [8], 132 µM (active); in test [9], 167 µM (active).

Regarding `c1ccc2sc(SNC3CCCCC3)nc2c1`, the outcome in [1], in [2], in [4], in test [7] and in [10] was inactive. For the same molecule, the AC50 in [3] was 100 µM (active); in [5], 159 µM (active); in test [6], 119 µM (active); in test [8], 154 µM (active); in test [9], 27 µM (active).

These data come from PubChem BioAssay (EPA / NIEHS).
